This is part of a sample that, as a whole, favours compounds with a hit. Of some 83,000 tested, about 20% had one in any assay.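 Growth was measured after 48 h exposure to one concentration of compound in 96-well plates. Values under 10 count as active.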
Experiments:
Experiment in all cases: NCI-60 one-dose screen, 48 h (100 = growth as untreated, 0 = no growth, -100 = all killed)
Conditions in all cases: 10 µM unless noted
[1] = system: MDA-MB-435 melanoma
[2] = system: SW-620 colon
[3] = system: MCF7 breast
[4] = system: HCT-116 colon
[5] = system: HCC-2998 colon
[6] = system: KM12 colon
[7] = system: BT-549 breast

Measured: growth

C=CCS(C)(=O)=O
inactive: [1] 96.7% | [2] 95.4% | [3] 96.3% | [4] 94% | [5] 108% | [6] 88.3%

NC(=O)NCCO
inactive: [1] 101% | [2] 103% | [3] 98.3% | [4] 109% | [5] 102% | [6] 101%

Cc1[nH]nc(C(N)=O)c1[N+](=O)[O-]
inactive: [7] 109% | [1] 105% | [2] 91% | [3] 97.4% | [4] 99.9% | [5] 106% | [6] 103%

O=S1(=O)c2ccccc2Oc2ccccc21
inactive: [7] 113% | [1] 101% | [2] 95% | [3] 87.8% | [4] 102% | [5] 106% | [6] 109%

Reference: PubChem BioAssay (NCI)
